Experimental data taken from PubChem BioAssay AID1233 (SRMLSC, 2008).
Entries with a potency or affinity are not part of this list. The source made the active and inactive calls.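 How the source made its calls: active means a dose-response curve fit returns a half-maximal inhibitory concentration, extrapolated values included; inactive means the fit returns no such concentration.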

Each molecule was assayed against HMG-CoA reductase [Enterococcus faecalis] (UniProt Q9FD70) (assay: inhibitors of E. faecalis class II HMGR, confirmation, biochemical, Enterococcus faecalis (AID 1233;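 further: 0% = full reaction carrier wells and 100% = background wells lacking mevalonate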)). Conditions: purified E. faecalis HMGR, NADPH absorbance 340 nm kinetics; series mostly up to 100 µM; inhibition: at the top concentration.

Row | SMILES | inhibition
1 | CN(C)CCCN(Cc1ccccc1)C(=S)Nc1ccc(SC(F)F)cc1 | -2.21% (inactive)
2 | COc1cc(C2NC(=O)NC(c3ccccc3)=C2C(C)=O)cc(Cl)c1OCC(=O)O (centres undefined) | -2.8% (inactive)
3 | COc1ccc(CCNC(=O)c2ccccc2Cl)cc1OC | -0.95% (inactive)
4 | O=C1CC(c2ccccc2)CC2=C1CN(C1CCCCC1)CN2 (centres undefined) | -1.51% (inactive)
5 | COC(=O)[C@@]1(Cc2ccc(OC)cc2)[C@H]2c3cc(C(=O)N(C)C)n(CCc4ccc(OC)c(Br)c4)c3C[C@H]2CN1C(=O)c1ccccc1 | -3.7% (inactive)
6 | COC(=O)CSc1ncc(C#N)c(N)n1 | -9% (inactive)
7 | COc1cc(S(=O)(=O)Nc2ccccc2C)ccc1NC(=O)c1ccncc1 | -5.86% (inactive)
8 | Cc1cccc(C(=O)NC2CCN(C(=O)Nc3ccccc3C)CC2)c1 | -0.56% (inactive)
9 | COC(=O)c1sccc1-c1ccc(C(=O)Nc2cccnc2)o1 | -1.88% (inactive)
10 | O=C(Nc1ccc(N2CCCCC2)cc1)c1ccc2c(c1)OCCO2 | -4.93% (inactive)
11 | CCOC(=O)C1=C(COc2ccc(F)cc2Cl)NC(=O)NC1c1cc(C)ccc1C (centres undefined) | -5.48% (inactive)
12 | O=C(CCc1nnc(CCCc2ccccc2)o1)NCCc1ccccc1 | -5.36% (inactive)
13 | Cc1nc(Nc2nc3ccccc3o2)nc2c1CCC2 | -0.84% (inactive)
14 | CCOCC(=O)OCC(=O)Nc1cc(OC)c([N+](=O)[O-])cc1C | -10.1% (inactive)
15 | C=CCOc1ccc(Br)cc1CNC(C)(C)C | -2.42% (inactive)
16 | Cn1c(OCc2cccnc2)nc2c1c(=O)n(Cc1ccc(Br)cc1)c(=O)n2C | -5.55% (inactive)
17 | CC(NCCC(c1ccccc1)c1ccccc1)c1ccccc1 (centres undefined) | -3.54% (inactive)
18 | OCc1ccccc1CNCc1ccccc1 | 0.24% (inactive)
19 | CCC(Sc1ccccn1)C(=O)Nc1cccc([N+](=O)[O-])c1 (centres undefined) | -5.94% (inactive)
